Results taken from PubChem BioAssay (NCI).
This is part of a sample that, as a whole, favours compounds with a hit. Of some 83,000 tested, about 20% had one in any assay.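 The endpoint reported here, percent growth, reads 100 for growth as untreated, 0 for no net growth and -100 for all cells dead.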

Legend:
Test in all cases: NCI-60 one-dose screen, 48 h (100 = growth as untreated, 0 = no growth, -100 = all killed)
Settings in all cases: 10 µM unless noted; active means growth percent below 10; inactive means the rest
NCI-H23 lung = system: NCI-H23 lung
NCI-H226 lung = system: NCI-H226 lung
NCI-H322M lung = system: NCI-H322M lung
HOP-62 NSCLC = system: HOP-62 NSCLC
NCI-H460 lung = system: NCI-H460 lung
HOP-92 NSCLC = system: HOP-92 NSCLC
NCI-H522 lung = system: NCI-H522 lung
A549/ATCC NSCLC = system: A549/ATCC NSCLC
786-0 renal = system: 786-0 renal
COLO 205 colon = system: COLO 205 colon
DU-145 prostate = system: DU-145 prostate
K-562 leukemia = system: K-562 leukemia
MALME-3M melanoma = system: MALME-3M melanoma
MDA-MB-231 breast = system: MDA-MB-231 breast
RXF 393 renal = system: RXF 393 renal
SF-268 CNS = system: SF-268 CNS
SF-295 CNS = system: SF-295 CNS
SF-539 CNS = system: SF-539 CNS
UACC-257 melanoma = system: UACC-257 melanoma
M14 melanoma = system: M14 melanoma

Measured: growth

C[C@H]1[C@H]2C3=CC[C@@H]4[C@@]5(C)C/C(=C/c6ccco6)C(=O)C(C)(C)[C@@H]5CC[C@@]4(C)[C@]3(C)CC[C@@]2(C(=O)N2CCOCC2)CC[C@@H]1C
inactive: NCI-H23 lung 44.2% | NCI-H226 lung 83.8% | NCI-H322M lung 95.3% | HOP-62 NSCLC 105% | NCI-H460 lung 94.9% | HOP-92 NSCLC 78.4% | NCI-H522 lung 38% | A549/ATCC NSCLC 70.4% | 786-0 renal 95.5% | COLO 205 colon 94.1% | DU-145 prostate 88.1% | K-562 leukemia 27.4% | MALME-3M melanoma 83.3% | MDA-MB-231 breast 90.5% | RXF 393 renal 62% | SF-268 CNS 85.8% | SF-295 CNS 81.4% | SF-539 CNS 82.7% | UACC-257 melanoma 88.4% | M14 melanoma 76.9%

Nc1ncnc2nc(Br)[nH]c12
inactive: NCI-H23 lung 92.7% | NCI-H226 lung 85.9% | NCI-H322M lung 108% | HOP-62 NSCLC 98% | NCI-H460 lung 106% | HOP-92 NSCLC 94.7% | NCI-H522 lung 85.9% | A549/ATCC NSCLC 77.1% | 786-0 renal 95.1% | COLO 205 colon 103% | DU-145 prostate 102% | K-562 leukemia 89.6% | MALME-3M melanoma 100% | MDA-MB-231 breast 99.8% | RXF 393 renal 103% | SF-268 CNS 98.3% | SF-295 CNS 102% | SF-539 CNS 103% | UACC-257 melanoma 87.7% | M14 melanoma 92.1%

C=COCCCCCCCCCCCCCCCCCC
inactive: NCI-H23 lung 101% | NCI-H226 lung 104% | NCI-H322M lung 137% | HOP-62 NSCLC 108% | NCI-H460 lung 107% | HOP-92 NSCLC 75.6% | NCI-H522 lung 97.5% | A549/ATCC NSCLC 79.5% | 786-0 renal 102% | COLO 205 colon 104% | DU-145 prostate 106% | K-562 leukemia 119% | MALME-3M melanoma 109% | MDA-MB-231 breast 90.4% | RXF 393 renal 119% | SF-268 CNS 101% | SF-295 CNS 118% | SF-539 CNS 96.4% | UACC-257 melanoma 92.2% | M14 melanoma 113%

C#CCn1c2c(c3ccccc31)C[C@]1(C)[C@H]3CC[C@@H]4[C@@H]5C(=CCC[C@H]5C(=C)C)CC[C@@]4(C)[C@]3(C)CC[C@H]1C2(C)C
inactive: NCI-H23 lung 106% | NCI-H226 lung 102% | NCI-H322M lung 103% | HOP-62 NSCLC 97.1% | NCI-H460 lung 99.8% | HOP-92 NSCLC 124% | NCI-H522 lung 96.5% | A549/ATCC NSCLC 102% | 786-0 renal 106% | COLO 205 colon 104% | DU-145 prostate 108% | K-562 leukemia 91.9% | MALME-3M melanoma 110% | MDA-MB-231 breast 101% | RXF 393 renal 128% | SF-268 CNS 97.8% | SF-295 CNS 107% | SF-539 CNS 97.1% | UACC-257 melanoma 108% | M14 melanoma 100%

CC(c1ccccc1)N1C(=O)C(C2SC(=S)N(C(C)c3ccccc3)C2=O)SC1=S (stereo not given)
inactive: NCI-H23 lung 96.1% | NCI-H226 lung 99.9% | NCI-H322M lung 93.1% | HOP-62 NSCLC 97.5% | NCI-H460 lung 82.5% | HOP-92 NSCLC 83.7% | NCI-H522 lung 77.5% | A549/ATCC NSCLC 82.3% | 786-0 renal 96.2% | COLO 205 colon 85.7% | DU-145 prostate 95.1% | K-562 leukemia 57.9% | MALME-3M melanoma 69.9% | MDA-MB-231 breast 73.4% | RXF 393 renal 85.6% | SF-268 CNS 92.2% | SF-295 CNS 98.6% | SF-539 CNS 50.6% | UACC-257 melanoma 81.7% | M14 melanoma 69.8%

O=[N+]([O-])c1cc(S(=O)(=O)c2ccc(F)c([N+](=O)[O-])c2)ccc1F
inactive: NCI-H23 lung 103% | NCI-H226 lung 109% | NCI-H322M lung 110% | HOP-62 NSCLC 121% | NCI-H460 lung 99.3% | HOP-92 NSCLC 88.6% | NCI-H522 lung 89% | A549/ATCC NSCLC 102% | 786-0 renal 100% | COLO 205 colon 83% | DU-145 prostate 98.1% | K-562 leukemia 40.4% | MALME-3M melanoma 132% | MDA-MB-231 breast 103% | RXF 393 renal 82.9% | SF-268 CNS 108% | SF-295 CNS 111% | SF-539 CNS 109% | UACC-257 melanoma 75.4% | M14 melanoma 81.7%

Cn1cc(-c2csc(-c3cn(CCNC(=O)OC(C)(C)C)c4ccccc34)n2)c2cccnc21
inactive: NCI-H23 lung 65.7% | NCI-H226 lung 55.9% | NCI-H322M lung 90.1% | HOP-62 NSCLC 72.5% | NCI-H460 lung 92.6% | HOP-92 NSCLC 56.6% | NCI-H522 lung 52.6% | A549/ATCC NSCLC 78.8% | 786-0 renal 93.6% | COLO 205 colon 73.3% | DU-145 prostate 101% | K-562 leukemia 56.2% | MALME-3M melanoma 82.8% | MDA-MB-231 breast 82.9% | RXF 393 renal 105% | SF-268 CNS 90.5% | SF-295 CNS 97.7% | SF-539 CNS 93.1% | UACC-257 melanoma 92.2% | M14 melanoma 61.1%

N#C/C(=C\c1ccc(-c2cccc(C(F)(F)F)c2)o1)c1nc(-c2ccco2)cs1
inactive: NCI-H23 lung 91.8% | NCI-H226 lung 84.1% | NCI-H322M lung 89.2% | HOP-62 NSCLC 105% | NCI-H460 lung 94.4% | HOP-92 NSCLC 86.9% | NCI-H522 lung 90% | A549/ATCC NSCLC 104% | 786-0 renal 102% | COLO 205 colon 118% | DU-145 prostate 105% | K-562 leukemia 92.3% | MALME-3M melanoma 93.8% | MDA-MB-231 breast 78.9% | RXF 393 renal 107% | SF-268 CNS 99.8% | SF-295 CNS 94.2% | SF-539 CNS 91.4% | UACC-257 melanoma 105% | M14 melanoma 97.8%
